# Source: PubChem BioAssay (NCATS)
# A number with no mark means an inactive call. Inconclusive results are not listed. Calls of active or inactive are those of the source. Unless noted, calls follow the shape of the dose curve; as a rule, active = well fitted curve in either direction with a large enough effect (not every such curve was filed as active); inconclusive = small, poorly fitted or top-dose-only effect, or another doubt; inactive = flat fitted curve, though single readings scatter.
# Key:
# [1] = target: Lysosomal acid glucosylceramidase (Homo sapiens) (UniProt P04062); test: Glucocerebrosidase-p2 (AID 348; in the data active = potency below about 10 µM; also: potency is read from the fitted curve at half-maximal effect); conditions: purified GBA, blue fluorogenic substrate, 40 min
# How it was run: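 Normal human glucocerebrosidase (0.2 nM) with blue fluorogenic substrate (80 uM final) in citrate/phosphate pH 5.9 with 10mM sodium taurocholate, 0.01% tween-20; 40 min RT, NaOH/glycine stop; fluorescence Ex 365/Em 440; AC50 from a titration from 0.6 nM upwards.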
# [2] = AP1 Signaling Pathway (AID 357); conditions: ME-180 AP-1-bla reporter, EGF-induced, beta-lactamase ratio, 5 h; at 7.69 µM (top of the series) unless noted; also: % is scaled to controls: 0 for no effect and ±100 for the full control effect
# How it was run: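 AP-1-bla ME-180 cells with beta-lactamase reporter under AP-1 response element, stimulated with EC50 EGF; compounds titrated, 5 hours at 37 degrees Celsius. CCF4 read at 460/530 nm ratio; positive and negative modulators judged by AC50.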
# [3] = NFAT Signaling Pathway (AID 444); conditions: Jurkat NFAT-bla M1, carbachol, beta-lactamase ratio, 5 h; at 7.69 µM (top of the series) unless noted;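 also: carbachol stimulus at about its EC50 of 1 µM final; % is scaled to controls: 0 for no effect and ±100 for the full control effect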
# How it was run: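 Jurkat cells carrying an NFAT-driven β-lactamase reporter and co-transfected muscarinic M1 receptor were treated with compound plus carbachol (1 uM final, an EC50 level) for 5 h at 37 °C. CCF4 loading followed for 1 h at RT; 460/530 nm ratio gave %activity.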
# [4] = Stat Signaling Pathway (AID 446); conditions: ME-180 (cervical carcinoma) SIE beta-lactamase reporter, IL-6 stimulated, 5 h; at 7.69 µM (top of the series) unless noted;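 also: ME-180 cervical cancer cells given 40 pM IL-6 alongside compound; SIE-controlled beta-lactamase reporter measured as 460/530 nm FRET emission ratio; % is scaled to controls: 0 for no effect and ±100 for the full control effect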
# How it was run: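 Normalization used AC90 stimulation (300 pM IL-6) and AC90 inhibition (125 nM pan-JAK inhibitor at 40 pM IL-6). The underlying signal is SIE-driven beta-lactamase in ME-180 cells after 5 h IL-6 exposure with compound.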
# [5] = target: Glucocorticoid receptor (Homo sapiens) (UniProt P04150); test: GR-GFP Redistribution (AID 450;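 active = compounds whose dose series gives a full or clear partial fitted curve of increased nuclear translocation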; also: potency is read from the fitted curve at half-maximal effect); conditions: U2OS GR-GFP nuclear translocation, laser cytometry, 2 h
# [6] = target: Glucocorticoid receptor (Homo sapiens) (UniProt P04150); test: GR-EFC Redistribution (AID 451; calls by dose curve; also: potency is read from the fitted curve at half-maximal effect); conditions: CHO-K1 GR-EFC translocation, beta-gal luminescence, 2 h
# How it was run: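 CHO-K1 cells stably expressing nuclear-localized β-gal enzyme acceptor and GR fused C-terminally to the enzyme donor fragment; ligand-driven nuclear translocation restores β-gal by complementation. Compounds titrated up to 46 uM final, 2 h at 37 °C; luminescence read.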
# [7] = target: Mitogen-activated protein kinase 10 (Mus musculus) (UniProt Q61831); test: JNK3 AlphaScreen Assay (AID 530); conditions: JNK3 lysate, c-Jun phosphorylation; series mostly up to 11.4 µM;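 also: kinase came from lysate of stimulated human HepG2 cells; signal reports phosphorylation of biotinylated GST-cJun 1-79 at Ser73 with 10 µM ATP; % is scaled to controls: 0 for no effect and ±100 for the full control effect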
# How it was run: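 Biotinylated GST-cJun(1-79) served as substrate for JNK3 in HepG2 lysates stimulated with IL-1beta and TNF-alpha. ATP was 10 uM final, pH 7.6. Ser73 phosphorylation was quantified by AlphaScreen (680 nm excitation).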
# [8] = target: 3',5'-cyclic-AMP phosphodiesterase 4B (Homo sapiens) (UniProt Q07343); test: qHTS Assay for Inhibitors of PDE-IV (AID 607; active = well fitted activation curve with a large enough effect in the main read-out, with a control signal flat, not every such curve was filed as active; also: % of control where 0% means no effect); conditions: HEK293 ACTOne CNG channel cells, membrane potential fluorescence; series mostly up to 22.9 µM
# How it was run: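 HEK293 ACTOne cells with CNG channel (1000/well), endogenous PDE4; membrane potential dye, compounds up to 22.9 uM final. Fluorescence Ex 535/Em 590; RO 20-1724 (100 uM final) as reference.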
# Lysosomal acid glucosylceramidase (Homo sapiens), sequence (P04062 whole entry, looked up): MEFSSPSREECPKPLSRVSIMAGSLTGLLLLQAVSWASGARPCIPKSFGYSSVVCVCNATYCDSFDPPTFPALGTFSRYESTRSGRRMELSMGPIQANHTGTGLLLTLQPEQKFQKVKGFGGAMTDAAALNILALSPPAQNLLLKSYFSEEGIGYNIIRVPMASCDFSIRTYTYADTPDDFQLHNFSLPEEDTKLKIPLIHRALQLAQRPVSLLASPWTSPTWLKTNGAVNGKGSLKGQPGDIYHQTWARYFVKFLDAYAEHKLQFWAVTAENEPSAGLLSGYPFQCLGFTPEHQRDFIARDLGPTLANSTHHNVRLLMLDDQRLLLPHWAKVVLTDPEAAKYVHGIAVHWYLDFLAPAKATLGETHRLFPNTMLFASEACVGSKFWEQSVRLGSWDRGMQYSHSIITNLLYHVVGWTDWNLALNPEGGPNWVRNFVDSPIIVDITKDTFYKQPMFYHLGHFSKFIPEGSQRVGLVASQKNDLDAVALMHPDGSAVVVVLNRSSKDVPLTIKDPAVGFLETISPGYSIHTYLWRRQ
# Glucocorticoid receptor (Homo sapiens), sequence (P04150 whole entry, looked up, the tested form may be a part): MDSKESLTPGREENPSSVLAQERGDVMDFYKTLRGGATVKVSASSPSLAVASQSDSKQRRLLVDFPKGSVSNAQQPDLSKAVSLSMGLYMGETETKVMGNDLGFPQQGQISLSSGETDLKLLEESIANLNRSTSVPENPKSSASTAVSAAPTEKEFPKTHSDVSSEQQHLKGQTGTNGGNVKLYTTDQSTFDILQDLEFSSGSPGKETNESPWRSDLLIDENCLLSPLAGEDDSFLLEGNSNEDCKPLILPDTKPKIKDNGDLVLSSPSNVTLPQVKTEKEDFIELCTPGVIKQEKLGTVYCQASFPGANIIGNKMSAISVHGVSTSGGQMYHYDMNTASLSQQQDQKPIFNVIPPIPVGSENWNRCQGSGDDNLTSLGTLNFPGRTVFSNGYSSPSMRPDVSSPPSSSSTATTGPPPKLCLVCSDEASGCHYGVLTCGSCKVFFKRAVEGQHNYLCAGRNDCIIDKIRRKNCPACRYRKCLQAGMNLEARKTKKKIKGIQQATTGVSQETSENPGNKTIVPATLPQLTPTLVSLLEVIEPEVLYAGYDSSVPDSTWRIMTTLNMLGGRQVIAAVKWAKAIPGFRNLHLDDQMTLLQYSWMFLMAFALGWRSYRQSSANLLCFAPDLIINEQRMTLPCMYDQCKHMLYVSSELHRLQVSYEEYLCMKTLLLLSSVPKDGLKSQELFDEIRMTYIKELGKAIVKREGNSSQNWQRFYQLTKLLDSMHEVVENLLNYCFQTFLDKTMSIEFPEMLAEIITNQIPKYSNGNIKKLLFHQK
# 3',5'-cyclic-AMP phosphodiesterase 4B (Homo sapiens), sequence (Q07343 whole entry, looked up): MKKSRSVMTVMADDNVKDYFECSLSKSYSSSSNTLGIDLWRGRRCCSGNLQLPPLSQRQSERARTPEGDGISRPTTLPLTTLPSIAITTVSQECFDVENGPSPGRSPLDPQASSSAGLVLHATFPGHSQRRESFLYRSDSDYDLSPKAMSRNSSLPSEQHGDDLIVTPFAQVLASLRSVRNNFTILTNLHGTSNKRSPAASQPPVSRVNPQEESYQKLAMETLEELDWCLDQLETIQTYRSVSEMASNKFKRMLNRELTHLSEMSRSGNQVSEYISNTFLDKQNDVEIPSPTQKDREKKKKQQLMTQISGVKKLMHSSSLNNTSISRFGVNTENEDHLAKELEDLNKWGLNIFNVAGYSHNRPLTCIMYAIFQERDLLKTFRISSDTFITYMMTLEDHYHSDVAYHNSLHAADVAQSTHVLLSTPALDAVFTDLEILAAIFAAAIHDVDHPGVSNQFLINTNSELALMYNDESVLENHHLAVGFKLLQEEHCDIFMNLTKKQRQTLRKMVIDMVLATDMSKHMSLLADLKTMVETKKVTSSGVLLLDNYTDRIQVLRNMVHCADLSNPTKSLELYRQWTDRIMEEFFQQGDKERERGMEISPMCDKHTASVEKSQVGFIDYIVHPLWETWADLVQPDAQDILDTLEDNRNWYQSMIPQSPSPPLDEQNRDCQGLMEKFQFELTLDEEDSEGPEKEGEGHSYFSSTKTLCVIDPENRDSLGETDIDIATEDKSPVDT
SMILES,Potency [1] [µM],"activity change, negative = inhibition [2] [%]","activity change, negative = inhibition [3] [%]","activity, negative = inhibition [4] [%]",Potency [5] [µM],Potency [6],Potency [7],Potency [8]
Clc1ccccc1/C=C\c1ccnc2ccccc12,> 11.4,-23.6,2.98,1.25,> 46,> 9.22 µM,inactive,inactive
O=C1Nc2ccccc2[C@]1(O)Cc1ccccn1,> 11.4,1.94,2.79,12.1,> 46,0.26 µM (active),inactive,inactive
[Cu].[NH-][C@H](CC(=O)O)C(=O)O.[NH-][C@H](CC(=O)O)C(=O)O,> 11.4,5.72,8.79,13.3,> 46,> 9.22 µM,inactive,inactive
C[C@H](CC(=O)O)C(C(=O)O)C(=O)O,> 11.4,-3.69,-5.24,-3.1,> 46,> 9.22 µM,inactive,inactive
S=c1nc(-c2nc(=S)[nH]c3c2CCCCCCCCCC3)c2c([nH]1)CCCCCCCCCC2,> 11.4,-8.81,15.1,9.8,> 46,> 9.22 µM,inactive,inactive
C[N+](C)(N)Cc1nc(-c2ccc(Cl)cc2)no1,> 11.4,3.76,-6.01,4.26,> 46,> 9.22 µM,inactive,inactive
O=C(O)CCN1C(=S)CSC1=S,> 11.4,-2.79,8.02,10.1,> 46,> 9.22 µM,inactive,inactive
C[N@@+]1(CC[N@@+]2(C)CCC[C@H]2c2cccnc2)CCC[C@@H]1c1cccnc1,> 11.4,28.9,-16.4,-5.44,> 46,> 9.22 µM,inactive,inactive
Cn1c(=O)c2c(ncn2CCSS(=O)(=O)O)n(C)c1=O,> 11.4,-0.109,18.1,-2.16,> 46,> 9.22 µM,inactive,inactive
O=[N+]([O-])c1ccc2c(c1)c(S(=O)(=O)O)cc1nonc12,> 11.4,-3.17,6.23,19.1,> 46,> 9.22 µM,inactive,inactive
Cc1nc(-c2ccccc2)c(Cc2ccccc2O)c(=O)[nH]1,> 11.4,-9.11,4.59,0.211,> 46,> 9.22 µM,inactive,inactive
O=S(=O)(c1ccccc1)N1CCN(S(=O)(=O)c2ccccc2)c2ccccc21,> 11.4,-16.4,-13.6,-7.57,> 46,> 9.22 µM,inactive,inactive
CN1CCN(c2ccc3nc(-c4ccc5nc(-c6ccc(O)cc6)[nH]c5c4)[nH]c3c2)CC1,> 11.4,-22.4,-8.32,23.8,> 46,> 9.22 µM,inactive,inactive
O=C1CC[C@](CCc2nc3ccccc3[nH]2)(c2ccccc2)C(=O)N1,> 11.4,1.26,7.74,3.31,> 46,> 9.22 µM,inactive,inactive
CN(C)CCCN=C(N)N,> 11.4,11.7,4.78,2.14,> 46,> 9.22 µM,inactive,inactive
NC(=S)N/N=C\c1c[nH]c2ccccc12,> 11.4,2.82,-6,13.8,> 46,> 9.22 µM,inactive,inactive
C=C(C)CN(CC#N)CC(=C)C,> 11.4,2.17,9.57,16.5,> 46,> 9.22 µM,inactive,inactive
COc1cc(NCC[C@@H]2CCCCN2)c2ncccc2c1,> 11.4,28.5,-23.9,13.7,> 46,> 9.22 µM,inactive,inactive
CC1(C)[C@@H](CC(=O)O)CCC[C@@H]1CC(=O)O,> 11.4,2.47,5.58,1.3,> 46,> 9.22 µM,inactive,inactive
O=C(NC1(C(=O)O)CCCC1)c1ccccc1,> 11.4,-4.54,12,6.79,> 46,> 9.22 µM,inactive,inactive
O=C(NCc1cccs1)O[C@H]1C[C@H]2CC[C@@H]1C2,> 11.4,19.6,16.7,8.46,> 46,> 9.22 µM,inactive,inactive
CN(C)Cc1nsc(N(C)C)n1,> 11.4,6.96,0.0247,11.1,> 46,> 9.22 µM,inactive,inactive
COc1ccc(Oc2ncc3nc(-c4ccccc4)c(=O)n(CCC#N)c3n2)cc1,> 11.4,-26.9,-6.24,-6.05,> 9.22,> 46 µM,inactive,inactive
Nc1nc2nc3c(nc2c(=O)[nH]1)CN(c1ccc(C(=O)O)cc1)C3=O,> 11.4,-9.73,13.8,-8.98,> 46,> 9.22 µM,inactive,inactive
O=S(=O)(c1cccc(C(F)(F)F)c1)N1c2ccccc2-n2cccc2[C@H]1c1cccnc1,> 11.4,-23.2,-6.39,-6.23,> 46,> 9.22 µM,inactive,inactive
CSCC[C@@H](C(=O)O)N(C)C,> 11.4,3.21,7.85,2.15,> 46,> 9.22 µM,inactive,inactive
